Source: PubChem BioAssay
MbtI inh: inhibitors of Mycobacterium tuberculosis siderophore enzyme MbtI; hit rate 0.89% among 100,000; purified MbtI enzyme, fluorescence intensity read-out; AID 493033; inhibition, % (concentration not given with the values); in the data active = inhibition mostly above about 56%, no sharp cut-off; inactive = mostly below about 77%
Target sequence (P9WFX0 whole entry, looked up): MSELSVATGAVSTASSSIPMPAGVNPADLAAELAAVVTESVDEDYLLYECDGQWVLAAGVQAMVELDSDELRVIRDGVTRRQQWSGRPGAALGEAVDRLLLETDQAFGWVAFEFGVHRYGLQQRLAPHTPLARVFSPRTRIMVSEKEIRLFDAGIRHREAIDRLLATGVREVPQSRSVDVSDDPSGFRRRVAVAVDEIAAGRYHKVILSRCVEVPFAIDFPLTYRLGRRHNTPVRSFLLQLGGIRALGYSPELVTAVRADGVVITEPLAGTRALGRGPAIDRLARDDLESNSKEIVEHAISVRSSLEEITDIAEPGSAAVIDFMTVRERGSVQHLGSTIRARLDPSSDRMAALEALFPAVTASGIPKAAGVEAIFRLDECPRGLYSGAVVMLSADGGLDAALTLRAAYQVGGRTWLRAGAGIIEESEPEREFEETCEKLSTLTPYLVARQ
MenB inh: inhibitors of Mycobacterium tuberculosis MenB enzyme; hit rate 0.43% among 100,000; inhibition, % (concentration not given with the values); P9WNP5; MenB enzyme assay, absorbance read-out; in the data active = inhibition above about 21%, passing the limit was not always enough
PV pol inh: poliovirus RNA polymerase inhibition; P03300; poliovirus polymerase elongation, fluorescence polarization; stronger effect = lower value; AID 588519; hit rate 0.66% among 150,000; % elongation, % (compound at 16.7 µg/mL); in the data active = % elongation below about 90%
AID504770: growth inhibitors of E. coli YBA685 in a screen for V. cholerae RctB (chromosome II replication) inhibitors; z-score (test concentration not listed); E. coli YBA685 rctB-dependent plasmid, OD600 growth, 3 h; stronger effect = lower value; hit rate 0.27% among 130,000; in the data active = z-score below about -2, passing the limit was not always enough
* = called active by the depositor. An excerpt weighted towards active compounds, which were near 1.5% of everything screened.

How did NC(=O)N/N=C/c1cn(-c2ccccc2)nc1-c1ccccc1 do in these assays?
MbtI inh: -6; MenB inh: 7; PV pol inh: 100; AID504770: 0.2

What do the screens show for `CCOC(=O)Cn1cc(/C=C2\C(=O)NC(=O)N(c3ccc(F)cc3)C2=O)c2ccccc21`?
MbtI inh: -4; MenB inh: -30; PV pol inh: 68; AID504770: -0.85

Results for NN=C(c1ccccc1)c1ccccc1 ?
MbtI inh: 19; MenB inh: 1; PV pol inh: 101; AID504770: -0.75

How did COC(=O)C1=C(C)OC(N)=C(C#N)C12C(=O)N(C)c1ccccc12 (configuration not stated) do in these assays?
MenB inh: 4; PV pol inh: 105; AID504770: 2.5

Results for COC(=O)c1nnn(-c2nonc2N)c1CSC#N ?
MbtI inh: 74*; MenB inh: 5; PV pol inh: 102; AID504770: -0.05

How did O=C1CSC(=Nc2cccc3ccccc23)N1 do in these assays?
MbtI inh: -13; MenB inh: -17; PV pol inh: 102; AID504770: -0.9

How did CC1=C(C)C(=O)C(NCc2ccco2)=CC1=O do in these assays?
MbtI inh: 8; MenB inh: -120; PV pol inh: 74*; AID504770: -1.1

How did O=C(c1cc2c(s1)CCCCCC2)N1CCC2(CC1)OCCO2 do in these assays?
MbtI inh: 1; MenB inh: -8; PV pol inh: 99; AID504770: -0.1

Results for CCn1cc(C(=O)O)c(=O)c2cnc(N3CCNCC3)nc21 ?
MbtI inh: -9; MenB inh: -19; PV pol inh: 98; AID504770: -3.2*

How did O=c1oc2c3ccccc3oc(=O)c2c2ccccc12 do in these assays?
MbtI inh: 22; MenB inh: -3; PV pol inh: 99; AID504770: 0.25

What do the screens show for `Clc1ss/c(=N\c2ccccn2)c1Cl`?
MenB inh: -19; PV pol inh: 87*; AID504770: 0.3

What do the screens show for `NC(=O)c1c(NC(=O)c2cc(-c3ccc(F)cc3)on2)sc2c1CCCC2`?
PV pol inh: 76*

What do the screens show for `COc1ccc(CCNC(=S)N2CCCC2)cc1OC`?
MbtI inh: -16; MenB inh: -24; PV pol inh: 100; AID504770: -0.95

How did O=C1C=CC(=O)N1c1ccccc1OC(F)(F)F do in these assays?
AID504770: -0.3

How did O=C(Nc1ccccc1)c1ccccc1OCC(=O)N1CCCC1 do in these assays?
MbtI inh: -8; MenB inh: -16; PV pol inh: 105; AID504770: -3*

How did O=C(OCc1cc(=O)oc2cc(O)ccc12)c1nc(Cl)ccc1Cl do in these assays?
MbtI inh: -32; MenB inh: -12; PV pol inh: 88*; AID504770: -0.35

How did CCOC(=O)CSc1n[nH]c(=S)s1 do in these assays?
MbtI inh: 90*; MenB inh: -21; PV pol inh: 101; AID504770: 0.1

Results for CN(C)[C@@H]1C(=O)C(C(N)=O)=C(O)[C@@]2(O)C(=O)C3=C(O)c4c(O)ccc(Cl)c4[C@@](C)(O)[C@H]3C[C@@H]12 ?
MbtI inh: inactive; MenB inh: 0; PV pol inh: 100; AID504770: -3.6*

How did CCCn1c(N)c(C(=O)CN2CCCc3ccccc32)c(=O)n(C)c1=O do in these assays?
MbtI inh: -9; MenB inh: -8; PV pol inh: 107; AID504770: -0.45

Results for O=C1C=C/C(=N/N(Cc2ccccc2)c2ccccc2)O1 ?
MbtI inh: 90*; MenB inh: 1; PV pol inh: 101; AID504770: -0.7

What do the screens show for `CC(Sc1cccc[n+]1[O-])C(=O)NCC1CCCCC1` (configuration not stated)?
MbtI inh: 81*; MenB inh: 5; PV pol inh: 100; AID504770: 1.4

What do the screens show for `CCS(=O)(=O)c1ccc2oc(=O)c(/C=C(\O)C(C)(C)C)nc2c1`?
MbtI inh: 10; MenB inh: 55*; PV pol inh: 100; AID504770: -0.65

How did CN1CC(=O)NC(=O)C1 do in these assays?
MbtI inh: 32; MenB inh: -4; PV pol inh: 84*; AID504770: -0.15

Results for O=c1[nH]nc(Sc2ncn[nH]2)c(=O)[nH]1 ?
MbtI inh: 10; MenB inh: -8; PV pol inh: 98; AID504770: -0.7

What do the screens show for `CC(C)(CNC(=O)/C=C/c1ccc(Br)cc1)N1CCOCC1`?
MbtI inh: 12; MenB inh: -17; PV pol inh: 106; AID504770: 0.65

What do the screens show for `O=C(c1ccc2c(c1)N(Cc1ccc(Cl)cc1)C(=O)c1ccccc1S2=O)N1CCOCC1` (configuration not stated)?
PV pol inh: 73*

Results for COc1ccc(C2C(C#N)=C(N)OC(C3CC3)=C2C#N)cc1 (configuration not stated) ?
MbtI inh: -21; MenB inh: -5; PV pol inh: 104; AID504770: -0.85

Results for Cc1ccc(-c2ocnc2C(N)=O)cc1 ?
AID504770: -1.1

How did Cc1ccc(/C=C2/C=CC(=O)O2)o1 do in these assays?
MenB inh: -313; PV pol inh: 81*; AID504770: -1.5

How did O=c1c2ccccc2nc(SCc2ccccc2)n1CCCO do in these assays?
MbtI inh: -4; MenB inh: -19; PV pol inh: 111; AID504770: -1.1

How did COc1ccc(Cc2nnc3n2N=C(c2ccc(C)c(C)c2)C(C)S3)cc1OC (configuration not stated) do in these assays?
MbtI inh: 47; MenB inh: -18; PV pol inh: 87*; AID504770: -0.2

How did COC(=O)Nc1sc(C)cc1C(=O)OC do in these assays?
MbtI inh: -3; MenB inh: 3; PV pol inh: 99; AID504770: -0.25

What do the screens show for `COc1cccc(CN(C)C(=O)c2ccccc2Cl)c1OC`?
MbtI inh: 1; MenB inh: -16; PV pol inh: 102; AID504770: -1.3

How did COc1ccc(OCC(=O)NCCO)cc1 do in these assays?
MbtI inh: 14; MenB inh: 35*; PV pol inh: 102; AID504770: 1.7

Results for CCCn1c2ccc(F)cc2c2nc3n(c(=O)c21)CCS3 ?
MbtI inh: 90; MenB inh: 16; PV pol inh: 101; AID504770: -0.25

How did COCCCNC(=O)c1cn(CC(C)C)c(=O)c2c1c1ccccc1n2C do in these assays?
PV pol inh: 106

Results for S=c1nc(C2CCCC2)nc2sccn12 ?
MbtI inh: 6; MenB inh: -5; PV pol inh: 95; AID504770: 1.4

What do the screens show for `CCC(C)NCC(=O)Nc1ccc2c(c1)c1ccccc1n2CC` (configuration not stated)?
MbtI inh: 3; MenB inh: -4; PV pol inh: 102; AID504770: 0.25

Results for C1CN2CN3CCN(CN1C3)C2 ?
MbtI inh: -10; MenB inh: -27; PV pol inh: 103; AID504770: -2.4*
